Among all 320,000 compounds or so, about 2,200 (0.69%) were called active.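 How the source made its calls: active means inhibition above the mean of all tested compounds plus 3 SD, cutoff set per campaign (cut at about 30% in these data); inactive means the rest.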 This excerpt belongs to a sample that is enriched for actives.

In this assay the target is Bcl-2-like protein 1 (Homo sapiens) (UniProt Q07817). In words: inhibitors of human Bcl-xL, primary screen, biochemical, fluorescence polarization, HTS (AID 2129).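 Further: 0% = DMSO wells and 100% = unlabeled Bim-BH3 peptide competitor; inhibitors lower millipolarization by displacing the labeled peptide.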 The conditions noted are these: GST-Bcl-xL / FITC-Bim BH3 peptide fluorescence polarization; at 10.9 µM; stronger effect = higher value. A general note: Fluorescence polarisation rises when a labelled molecule tumbles more slowly, as on binding a larger partner.
Sequence of Bcl-2-like protein 1 (Homo sapiens) (Q07817 whole entry, looked up): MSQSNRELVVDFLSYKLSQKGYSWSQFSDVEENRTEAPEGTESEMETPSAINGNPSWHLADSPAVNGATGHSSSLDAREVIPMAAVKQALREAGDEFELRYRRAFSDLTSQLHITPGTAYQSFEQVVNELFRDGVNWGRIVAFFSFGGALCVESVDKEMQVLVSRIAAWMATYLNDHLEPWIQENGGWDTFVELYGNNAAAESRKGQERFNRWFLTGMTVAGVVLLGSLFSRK
For orientation: inhibition means the change of the read-out against control, counted positive when it falls. For the compound `O=C(C[n+]1cc(Br)cc2ccccc21)c1ccc(F)cc1`, the inhibition is 62.8% (active).
Regarding `CCc1ccc(NC(=O)Nc2ccncc2)cc1`, the inhibition is -0.23% (inactive).
For `CC(=O)CC[C@@H](C)O[C@@H]1OC(C)[C@H](O)CC1O` (stereo partly specified), the inhibition is 1.11% (inactive).
As for `Cc1cc2c(C)nc(N/N=C/c3ccccc3)nc2o1`, the figure is 2.89% (inactive).
As for `Cc1c(C(=O)NC2CCCCC2)oc2ccccc12`, the figure is -0.72% (inactive).
For the compound `Cc1nn2c(c1-c1ccccc1)N=C(c1ccco1)CC2c1ccccc1` (stereo unspecified), the inhibition was 3.95% (inactive).
For `NS(=O)(=O)c1ccc(NC(=O)COC(=O)c2cc3ccccc3oc2=O)cc1`, the inhibition is 3.99% (inactive).
Next, `O=C(c1cc(=O)c2ccccc2o1)N1CCN(c2ccccc2)CC1`: -0.91% (inactive); `COc1ccc(-n2cnc3cc(NCc4ccco4)ccc32)cc1`: 6.77% (inactive); `O=c1cc(CO)oc(C(Nc2cccc(C(F)(F)F)c2)c2ccccn2)c1O` (stereo unspecified): 33.9% (active).
`CCOC(=O)c1cc2c(=O)n3ccccc3nc2n(CC(C)C)c1=NC(=O)c1c(-c2c(F)cccc2Cl)noc1C`: the inhibition is 3.3% (inactive).
As for `COCCNc1nc2nonc2nc1N1CCCC1c1nccs1` (stereo unspecified), the figure is 31.5% (active); as for `COc1ccc(NC(=O)c2sccc2SCC#N)cc1`, 8.42% (inactive).
For the compound `O=C(NCc1ccccn1)Nc1ccc(Cl)cc1`, the inhibition is 1.5% (inactive).
As for `O=C(COC(=O)c1ccco1)NCc1ccc(Cl)cc1`, the figure is 3.7% (inactive); as for `Cc1ccccc1NC(=O)Cc1nc(COC(=O)c2ccc(C(F)(F)F)cc2)cs1`, -1.31% (inactive).
Next, `Cc1ccc(S(=O)(=O)CC(=O)NC(C)c2ccccc2)cc1` (stereo unspecified): -0.31% (inactive).
Regarding `Cc1cc(N2C(=O)C(O)=C(C(=O)c3ccc(C)o3)C2c2ccc(OCc3ccccc3)cc2)no1` (stereo unspecified), the inhibition was 11.2% (inactive).
Turning to `CCOCN(C(=O)Cn1c(C(C)O)nc2ccccc21)c1c(C)cccc1CC` (stereo unspecified), the inhibition is 6.75% (inactive).
As for `Cc1ccc(CNC(=O)C(=O)c2cn(CC(=O)N3CCCC3)c3ccccc23)cc1`, the figure is 5.15% (inactive).
Take `CCN(c1ccc2c(c1)OCO2)S(=O)(=O)c1cc(Br)cc2c1N(C(=O)C1CC1)CC2`: the inhibition was 34% (active).
As for `CC(=O)N1c2ccc(S(=O)(=O)N3CCC(C(=O)NC4CCCC(C)C4C)CC3)cc2CC1C` (stereo unspecified), the figure is 0.13% (inactive).
For `O=C(O)CC/C(=N\NC(=O)c1ccc(F)cc1)c1ccc(Br)cc1`, the inhibition was 2.98% (inactive).
`O=C(NCCSCc1ccccc1)c1ccc(Cl)c(S(=O)(=O)N2CCOCC2)c1`: the inhibition was 1.38% (inactive).
In the case of `COc1ccc(OC)c(CCNC(=O)CCn2ccc3cc(S(=O)(=O)N4CCCC4)ccc32)c1`, the inhibition is 0.09% (inactive).
Consider `O=C(O)CC(c1ccccc1F)N1Cc2ccccc2C1=O` (stereo unspecified), for which the inhibition is -0.17% (inactive).
Turning to `Cc1ccnc(NC(=O)c2ccoc2C)c1`, the inhibition is 32.4% (active).
Next, `COc1ccccc1/C=C/C=N/n1c(-c2ccc(Cl)cc2Cl)n[nH]c1=S`: -7.95% (inactive).
For `CCN(CC)CCNC(=O)c1ccc(NC(=O)c2c(F)cccc2Cl)cc1`, the inhibition was -0.4% (inactive).
For the compound `CN1CCN(S(=O)(=O)c2cccc(C(=O)O)c2)CC1`, the inhibition was 6.51% (inactive).
Next, `COc1ccc(-c2nc(CS(=O)CC(=O)NCc3ccccn3)c(C)o2)cc1` (stereo unspecified): 95.6% (active); `CC(CCc1ccccc1)NCC(O)c1cccc([N+](=O)[O-])c1` (stereo unspecified): 1.94% (inactive).
Next, `Cc1nnc(NC(=O)/C=C/c2ccco2)s1`: 39.6% (active); `CNC(=O)c1cccc2nc3ccccc3nc12`: 8.33% (inactive); `COC(=O)/C=C(\Oc1ccccc1)C1(O)CCCCC1`: 1.07% (inactive).
As for `CC1(C)c2[nH]c3ccccc3c2C[C@H]2C(=O)N(N)CC(=O)N21`, the figure is 1.69% (inactive).
In the case of `CN(C(=O)COC(=O)c1cc(-c2ccco2)nc2ccccc12)C1CCS(=O)(=O)C1` (stereo unspecified), the inhibition was 38.9% (active).
As for `O=c1c2cc(-c3ccccc3)sc2nc2n1N=C(c1cccs1)CS2`, the figure is 7.98% (inactive); as for `Cn1c(CC(=O)NNC(=O)c2ccccc2F)nc2ccccc21`, 4.35% (inactive).
For the compound `CCOc1ccc(C2C3=C(CCCC3=O)N(CC(=O)O)C3=C2C(=O)CCC3)cc1`, the inhibition is 6.72% (inactive).
As for `Cc1ccc(C2Nc3cccc4cccc(c34)N2)cc1`, the figure is 31.7% (active).
As for `Cc1ccc(S(=O)(=O)NNC(=O)/C=C/c2cccc(F)c2)cc1`, the figure is 6.57% (inactive).
On to `O=C(CSc1ncccn1)N1CCCC1`, for which the inhibition is 1.98% (inactive).
As for `CCCCCN(C(=O)NC(=O)Nc1ccccc1C)S(C)(=O)=O`, the figure is 2.62% (inactive).
As for `Nc1nc(NCC(=O)O)nc(N2CCCCCC2)c1[N+](=O)[O-]`, the figure is -0.96% (inactive).
As to `O=c1[nH]c(N2CCOCC2)nc2ccccc12`, the inhibition is 3.04% (inactive).
As to `COc1cc(OC)cc(-c2c(-c3cccs3)c3cc(-c4ccc(OC)cc4F)ccc3n2C)c1`, the inhibition was -0.84% (inactive).
Turning to `CC1CC(C)CN(S(=O)(=O)c2cccc(C(=O)N3C(=O)c4cccc(N)c4C3=O)c2)C1` (stereo unspecified), the inhibition is 30.5% (active).
Next, `Oc1ccc(C2Nc3cccc4cccc(c34)N2)cc1`: 15.2% (inactive); `CN1C(C)(C)CC(NC(=O)CCC(=O)NC2CC(C)(C)N(C)C(C)(C)C2)CC1(C)C`: 2.66% (inactive).
Take `CCOc1ccc(C2=CC(c3ccccc3)n3ncnc3N2)cc1` (stereo unspecified): the inhibition is 14.6% (inactive).
Next, `CCOc1ccc(N2CC(C(=O)NCCN3C(=O)S/C(=C\c4cccnc4)C3=O)CC2=O)cc1` (stereo unspecified): -5.5% (inactive).
As for `CCC(C)NC(=O)/C=C/c1ccc(S(=O)(=O)NCc2ccco2)cc1` (stereo unspecified), the figure is 3.42% (inactive); as for `CN(C)CCCCCN(C)Cc1cc2ccccc2o1`, 0.68% (inactive).
For the compound `COc1ccc(CCNC(=O)CCCCCNC(=O)N2CCn3c2nc2ccccc23)cc1OC`, the inhibition was 1.04% (inactive).
On to `O=C(Nc1ccccc1C(=O)NCCCn1ccnc1)c1ccc(Cl)cc1Cl`, for which the inhibition was 9.41% (inactive).
As for `COc1ccc2cc1Oc1ccc(cc1)C[C@H]1c3cc(c(OC)cc3CCN1C)Oc1c(O)c(OC)cc3c1[C@H](C2)N(C)CC3`, the inhibition was 6.82% (inactive).
Next, `CCCN1CC=C2C(C#N)=C(N)C(C#N)(C#N)C(c3cc(OC)ccc3OC)C2C1` (stereo unspecified): 68.3% (active).
On to `Cc1c(CCO)c(=O)n(-c2ccccc2)n1S(=O)(=O)c1ccc(F)cc1`, for which the inhibition was 9.16% (inactive).
As for `O=C(Nc1ccccc1N1CCCC1)c1ccc(F)c(S(=O)(=O)N2CCOCC2)c1`, the figure is 1.14% (inactive).
As for `Oc1ccc2ccccc2c1N=Nc1nccs1`, the figure is 54.3% (active).

(Values after PubChem BioAssay AID2129 (The Scripps Research Institute Molecular Screening Center, 2009).)
